Assay results from PubChem BioAssay (Tox21).
Records with an inconclusive call do not appear. A number with no mark means an inactive call. Active and inactive are the calls of the source. The call rests on the fitted dose curve; in most records, active means well fitted curve in the direction sought with a large enough effect in the repeat runs; inconclusive means weak or mixed curves; inactive means no such curve, though single readings can be large; an effect the other way counts as inactive or inconclusive.

target: Voltage-gated inwardly rectifying potassium channel KCNH2 (Homo sapiens) (UniProt Q12809); assay: Human Ether-a-go-go-Related Gene (hERG) channel small molecule antagonists: fluorescence cell-based qHTS assay (AID 1671200); conditions: hERG-U2OS cells, FluxOR thallium flux fluorescence; series mostly up to 76.8 µM; activity change, negative = inhibition: at the top concentration;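 on activity change, negative = inhibition: hERG-expressing U2OS cells given a thallium stimulus after FluxOR II dye loading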
Sequence (Q12809 whole entry, looked up): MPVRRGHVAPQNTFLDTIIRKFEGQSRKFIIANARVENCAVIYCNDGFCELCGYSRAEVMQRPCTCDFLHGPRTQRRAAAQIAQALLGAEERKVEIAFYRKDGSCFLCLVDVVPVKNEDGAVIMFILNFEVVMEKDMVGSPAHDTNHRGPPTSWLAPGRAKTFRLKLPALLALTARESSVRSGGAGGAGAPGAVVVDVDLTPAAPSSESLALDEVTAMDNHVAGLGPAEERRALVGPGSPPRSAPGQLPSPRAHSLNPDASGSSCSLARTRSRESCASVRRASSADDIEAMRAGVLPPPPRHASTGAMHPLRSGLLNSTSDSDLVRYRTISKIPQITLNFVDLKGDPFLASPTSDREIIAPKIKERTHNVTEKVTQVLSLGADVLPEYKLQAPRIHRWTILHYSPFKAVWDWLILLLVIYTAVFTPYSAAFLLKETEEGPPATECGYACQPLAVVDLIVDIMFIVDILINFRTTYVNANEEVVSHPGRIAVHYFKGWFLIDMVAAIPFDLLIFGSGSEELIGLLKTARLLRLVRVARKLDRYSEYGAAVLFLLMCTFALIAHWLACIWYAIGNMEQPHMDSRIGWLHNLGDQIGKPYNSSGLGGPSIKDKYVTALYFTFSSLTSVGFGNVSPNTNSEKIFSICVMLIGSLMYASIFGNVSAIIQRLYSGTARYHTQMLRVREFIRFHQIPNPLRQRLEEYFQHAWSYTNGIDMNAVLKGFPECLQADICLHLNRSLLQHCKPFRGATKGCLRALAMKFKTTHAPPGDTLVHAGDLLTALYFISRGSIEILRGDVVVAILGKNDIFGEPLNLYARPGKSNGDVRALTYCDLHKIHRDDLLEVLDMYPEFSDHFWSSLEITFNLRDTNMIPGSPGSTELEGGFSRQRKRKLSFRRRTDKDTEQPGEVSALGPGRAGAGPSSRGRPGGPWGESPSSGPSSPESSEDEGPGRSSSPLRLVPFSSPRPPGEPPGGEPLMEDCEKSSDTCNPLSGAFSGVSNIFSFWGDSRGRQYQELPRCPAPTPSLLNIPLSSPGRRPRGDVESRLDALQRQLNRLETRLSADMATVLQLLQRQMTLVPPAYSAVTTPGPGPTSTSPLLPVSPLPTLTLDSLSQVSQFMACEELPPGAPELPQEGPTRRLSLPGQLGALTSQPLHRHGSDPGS
Outline: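 hERG-U2OS cells plated overnight at 37 C, loaded with FluxOR II dye 1 h at RT in dark; after 10 min, thallium stimulus added. Fluorescence (480/540 nm) read kinetically for 2 min at 1 s intervals.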
Further: nearly all actives have a fitted effect of over 50% in size.
On the % scale 0 is the no-effect control and ±100 the full control effect; potency means the concentration at half of the fitted maximal effect.

First: N#CC1(O)CCCCC1
Second: C=CC(=O)N1CCOCC1
The “activity change, negative = inhibition” value of the first is lower: 1% for the first, 1.08% for the second.

Going from `CCCCc1ccc(N)cc1` to `CC(=O)CCc1ccc(O)cc1`, the “activity change, negative = inhibition” value rises from -0.167% to 1.84%.

Compared with `CCC(C)(C)C1CCC(OC)CC1` (stereo unspecified), `CC(=O)OC(C)(C)C` is higher in “activity change, negative = inhibition” value: -0.521% for the first, 0.0023% for the second.

Going from `CO` to `CCCOCC(C)OCC(C)O` (stereo unspecified), the “activity change, negative = inhibition” value rises from -0.166% to 1.73%.

Going from `N[C@@H](CS)C(=O)O` to `CC(=O)O[C@H](CC(=O)[O-])C[N+](C)(C)C`, the “activity change, negative = inhibition” value falls from 7.24% to 2.21%.

Compared with `Cc1ccccc1Br`, `Cc1ccc(N)cc1[N+](=O)[O-]` is lower in “activity change, negative = inhibition” value: 1.58% for the first, -0.283% for the second.

Compared with `COc1ccc(N=[N+]([O-])c2ccc(OC)cc2)cc1`, `[O-][N+](=Nc1ccccc1)c1ccccc1` is lower in “activity change, negative = inhibition” value: -0.487% for the first, -16.3% for the second.

First: CC(C=O)Cc1ccc(C(C)C)cc1 (stereo unspecified)
Second: c1ccc(SCCSc2ccccc2)cc1
The “activity change, negative = inhibition” value of the first is lower: -0.687% for the first, 0.456% for the second.

Going from `CCCCCCCCCCC1CO1` (stereo unspecified) to `CC(C)CCCCCCN`, the “activity change, negative = inhibition” value falls from -3.32% to -4.95%.

`c1ccc(CCCc2ccccn2)cc1` was tested, and the “activity change, negative = inhibition” value was -4.81%.

Going from `O=S(=O)(c1cccc2cnccc12)N1CCCNCC1` to `CCOC(=O)Nc1ccc2c(c1)N(C(=O)CCN1CCOCC1)c1ccccc1S2`, the “activity change, negative = inhibition” value falls from -0.765% [at 35.3 µM] to -19.2% [at 35.3 µM].

First: O=C1C(CCS(=O)c2ccccc2)C(=O)N(c2ccccc2)N1c1ccccc1 (stereo unspecified)
Second: Cc1onc(-c2ccccc2)c1-c1ccc(S(N)(=O)=O)cc1
The “activity change, negative = inhibition” value of the first is higher: 1.78% [at 35.3 µM] for the first, -15.5% [at 35.3 µM] for the second.

Going from `CN(C)CCn1nnnc1SCC1=C(C(=O)O)N2C(=O)[C@@H](NC(=O)Cc3csc(N)n3)[C@H]2SC1` to `CC(=O)NC(Cc1ccccc1)C(=O)O` (stereo unspecified), the “activity change, negative = inhibition” value rises from 0.569% [at 35.3 µM] to 4.13% [at 35.3 µM].

Compared with `NCCNC(=O)c1ccc(Cl)cn1`, `O=C(O)c1ccccc1S` is higher in “activity change, negative = inhibition” value: -6.92% [at 35.3 µM] for the first, 1.57% [at 35.3 µM] for the second.

With `CCCCCN(CCCCC)C(=O)C(CCC(=O)O)NC(=O)c1ccc(Cl)c(Cl)c1` (stereo unspecified) the Potency was 9.52 µM (active).

target: Cytochrome P450 3A4 (Homo sapiens) (UniProt P08684); assay: Cytochrome P450 Family 3 Subfamily A Member 4 (CYP3A4) small molecule antagonists: luciferase reporter qHTS assay (AID 1671201); conditions: P450-Glo CYP3A4 enzyme, luciferin luminescence, 1 h; series mostly up to 115 µM; activity change, negative = inhibition: at the top concentration
Sequence (P08684 whole entry, looked up): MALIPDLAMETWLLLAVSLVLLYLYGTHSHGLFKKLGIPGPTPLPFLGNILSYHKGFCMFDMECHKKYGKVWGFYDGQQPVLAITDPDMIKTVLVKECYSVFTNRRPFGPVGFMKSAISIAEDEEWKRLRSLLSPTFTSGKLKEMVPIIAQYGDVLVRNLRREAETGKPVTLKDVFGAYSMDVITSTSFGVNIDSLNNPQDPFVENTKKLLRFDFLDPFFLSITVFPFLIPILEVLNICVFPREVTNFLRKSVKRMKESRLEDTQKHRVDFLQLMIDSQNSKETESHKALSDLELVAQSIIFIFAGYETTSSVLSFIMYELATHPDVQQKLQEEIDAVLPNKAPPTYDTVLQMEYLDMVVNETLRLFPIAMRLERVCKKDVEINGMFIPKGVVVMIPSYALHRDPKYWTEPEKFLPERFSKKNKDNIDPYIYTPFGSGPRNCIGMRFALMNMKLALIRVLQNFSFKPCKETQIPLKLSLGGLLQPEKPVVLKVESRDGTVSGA
Outline: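 P450-Glo CYP3A4 luminescent assay: compounds preincubated 10 min at room temperature with enzyme and proluciferin substrate, NADPH regeneration added, 1 h room-temperature reaction, stopped with luciferin detection reagent; luminescence read after 20 min. Ketoconazole positive control.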

First: N#CC1(O)CCCCC1
Second: C=CC(=O)N1CCOCC1
The “activity change, negative = inhibition” value of the first is lower: 5.6% for the first, 13.7% for the second.

First: CCC(C)(C)C1CCC(OC)CC1 (stereo unspecified)
Second: CC(=O)OC(C)(C)C
The “activity change, negative = inhibition” value of the first is lower: -22.1% for the first, 13.1% for the second.

Going from `COC(C(=O)O)c1ccccc1` (stereo unspecified) to `c1ccc(SCCSc2ccccc2)cc1`, the “activity change, negative = inhibition” value rises from 18.1% to 25.8%.

First: N[C@@H](CS)C(=O)O
Second: CC(=O)CCc1ccc(O)cc1
The “activity change, negative = inhibition” value of the first is higher: 6.78% for the first, 1.15% for the second.

Going from `COc1ccc(N=[N+]([O-])c2ccc(OC)cc2)cc1` to `[O-][N+](=Nc1ccccc1)c1ccccc1`, the “activity change, negative = inhibition” value rises from -7.92% to 28.6%.

Going from `CC(C=O)Cc1ccc(C(C)C)cc1` (stereo unspecified) to `c1ccc(CCCc2ccccn2)cc1`, the “activity change, negative = inhibition” value rises from -24.3% to 34.3%.

`CC(C)CCCCCCN` was tested, and the “activity change, negative = inhibition” value was -0.1%.

Compared with `Oc1ccc2c(c1)OC[C@@H](N1CCC(O)(c3ccc(F)cc3)CC1)[C@H]2O`, `CN(C)C(=O)C(CCN1CCC(O)(c2ccc(Cl)cc2)CC1)(c1ccccc1)c1ccccc1` is higher in “activity change, negative = inhibition” value: 22.6% [at 52.9 µM] for the first, 129% [at 52.9 µM] for the second.

First: CN(C)CCn1nnnc1SCC1=C(C(=O)O)N2C(=O)[C@@H](NC(=O)Cc3csc(N)n3)[C@H]2SC1
Second: NC(=O)c1ncn([C@@H]2O[C@H](CO)[C@@H](O)[C@H]2O)c1O
The “activity change, negative = inhibition” value of the first is lower: 6.03% [at 52.9 µM] for the first, 11.9% [at 52.9 µM] for the second.

Compared with `CC(=O)NC(Cc1ccccc1)C(=O)O` (stereo unspecified), `O=C(O)c1ccccc1S` is higher in “activity change, negative = inhibition” value: 9.83% [at 52.9 µM] for the first, 40.8% [at 52.9 µM] for the second.

Going from `NCCNC(=O)c1ccc(Cl)cn1` to `O=C(O)/C=C/c1ccc(/C=C/C(=O)O)cc1`, the “activity change, negative = inhibition” value falls from 3.93% [at 52.9 µM] to 0.172% [at 52.9 µM].

In the case of `Cc1onc(-c2ccccc2)c1-c1ccc(S(N)(=O)=O)cc1`, the “activity change, negative = inhibition” value is reported as -23.3% [at 52.9 µM].

For `CSc1nc(NC2CC2)nc(NC(C)(C)C)n1`, the Potency was 39.9 µM (active).
